Compounds with a hit are over-represented: about 1.7% of the library has one in this group of screens.
GLP-1R agonist: qHTS of GLP-1 Receptor Agonists | HEK293 GLP-1R CRE-luciferase, luminescence, 4-6 h; cells express a hypersensitive GLP-1R form | Potency, µM (series often up to 45.6 µM), inactives show at the top dose activation, most hits filed as activators | 380,000 compounds, 0.007% hits; note: % of control where 0% means no effect
Target sequence (P43220 whole entry, looked up): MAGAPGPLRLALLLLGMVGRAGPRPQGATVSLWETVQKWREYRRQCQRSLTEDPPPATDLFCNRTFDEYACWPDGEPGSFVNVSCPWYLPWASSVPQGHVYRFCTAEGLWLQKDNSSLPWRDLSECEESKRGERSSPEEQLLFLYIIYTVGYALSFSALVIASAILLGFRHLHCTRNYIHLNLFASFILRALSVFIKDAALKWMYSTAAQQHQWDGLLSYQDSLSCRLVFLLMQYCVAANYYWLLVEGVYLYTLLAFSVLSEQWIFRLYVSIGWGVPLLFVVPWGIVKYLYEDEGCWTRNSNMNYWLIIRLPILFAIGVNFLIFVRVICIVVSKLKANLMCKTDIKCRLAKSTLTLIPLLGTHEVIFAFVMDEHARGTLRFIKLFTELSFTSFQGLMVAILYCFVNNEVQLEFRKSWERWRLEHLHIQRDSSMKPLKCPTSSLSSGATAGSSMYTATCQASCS
PTHR1 ag: qHTS for PTHR1 Agonists: Primary Screen; Parathyroid hormone/parathyroid hormone-related peptide receptor (Homo sapiens), Q03431; HEK293 GP2 PTHR1 cells, GloSensor cAMP luminescence, 1 h; Potency, µM (series often up to 115 µM), inactives show top-dose activation, hits mostly activators; 410,000 compounds, 0.075% hits; AID 743266, 2014; note: nearly all actives have a fitted effect of over 55% in size
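HEK-293-derived GP2 cells expressing PTHR1 and a GloSensor cAMP reporter, 3,000/well, plated overnight, given luciferin plus IBMX (each 0.5 mM as added) for 1 h at 37 °C, then compound for 1 h at 37 °C. Luminescence was read after 15 min at room temperature.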
GLP1R inv ag: qHTS of GLP-1 Receptor Inverse Agonists (Inhibition Mode); Potency, µM (top dose mostly 38.3 µM), inactives show at the top dose activity change, negative = inhibition, hits mostly inhibitors; 410,000 compounds, 1.6% hits; AID 624417, 2012; HEK293 GLP-1R CRE-luciferase, luminescence, 24 h; GLP-1R form is constitutively active; note: % is set by controls: 0 for no effect and ±100 for the full control effect; nearly all actives have a fitted effect of over 55% in size
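Using stably transfected HEK293 (constitutively active GLP-1R, cAMP-luciferase reporter), compounds were incubated 24 hr and luciferase measured by luminescence.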
RGS4 inhibitor: Inhibitors of Regulator of G Protein Signaling (RGS) 4: qHTS | 390,000 compounds, 0.039% hits | AID 504845, 2011 | Potency, µM (titrated, usually from 114 µM), for the others: at the highest dose activity change, negative = inhibition, most hits filed as inhibitors | Transcreener GDP fluorescence polarization, RGS4-accelerated GTP hydrolysis; note: % is set by controls: 0 for no effect and ±100 for the full control effect; nearly all actives have a fitted effect of over 75% in size
Target sequence (P49798 whole entry, looked up): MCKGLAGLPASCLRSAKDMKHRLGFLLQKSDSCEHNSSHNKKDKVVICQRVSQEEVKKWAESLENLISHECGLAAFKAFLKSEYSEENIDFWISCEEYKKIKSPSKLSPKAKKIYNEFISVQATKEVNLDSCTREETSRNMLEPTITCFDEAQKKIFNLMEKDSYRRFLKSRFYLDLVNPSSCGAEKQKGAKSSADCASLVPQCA
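MLSMR compounds (23 nl, pin-transferred) preincubated 10 min at room temperature with a 500nM (2x) first reagent, then RGS4 at 900nM (2x) plus Transcreener GDP mix added; fluorescence polarization (620/688 nm) read before and after 90 min at 30 °C.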
HEK293 tox: qHTS of GLP-1 Receptor Inverse Agonists: Cytotox Screen. HEK293 cAMP-luciferase reporter cells, luminescence, 24 h. Potency, µM (top dose mostly 38.3 µM), for the others: top-dose activity change, negative = inhibition, usual class: inhibitors. 410,000 compounds, 0.13% hits;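 note: loss of luciferase light is scored as toxicity; % is set by controls: 0 for no effect and ±100 for the full control effect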
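1536-well qHTS counterscreen of the MLSMR; 200 cells/uL, 12 h pre-incubation, 23 nL cpd, 24 h at 37 deg C 5% CO2, luciferase detection reagent, 12 min RT, luminescence. Inhibition = undesired.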
An asterisk follows results filed as active; i = inactive; ? = inconclusive; . = no result shown; ! = not confirmed by another sample; [ ] = another dose, or the depositor's remark. Calls come from the whole dose curve; as a rule, active = well fitted curve in the direction sought with a large enough effect; inconclusive = small, poorly fitted or top-dose-only effect, or another doubt; inactive = no such curve, though single readings can be large; an effect the other way counts as inactive or inconclusive. Potency is the fitted concentration of half-maximal effect.

SMILES | GLP-1R agonist | PTHR1 ag | GLP1R inv ag | RGS4 inhibitor | HEK293 tox
CCN(CC)Cc1cc(Nc2ccnc3cc(Cl)ccc23)ccc1O | 0% | -15% | 11µM*! | 25% | ?
COc1cccc(C(C(=O)NC2CCCC2)N2CCN(c3cc(C)ccc3C)CC2)c1OC (stereo not given) | . | i | 8.9µM* | . | -8%
O=C(Cn1cc(SCc2ccc(C(F)(F)F)cc2)c2ccccc21)N1CCCCC1 | . | -15% | -5% | -15% | 1%
COc1ccc(Oc2ccccc2/C=N/O)cc1 | 2% | -31% | 1µM* | 36% | 8%
CCC(C(=O)N1CCN(c2cc(Cl)ccc2C)CC1)n1nc(C)n2c(cc3occc32)c1=O (stereo not given) | . | i | ? | -3% | -26%
CC(C(=O)Nc1cccnc1)c1ccc([N+](=O)[O-])cc1 (stereo not given) | 9% | i | 17% | 17% | 6%
CC(=O)Nc1cc(NC(C)=O)cc(C(=O)OCC(=O)N(c2ccccc2)C2CCS(=O)(=O)C2)c1 (stereo not given) | -8% | -16% | 17% | -18% | 2%
O=C(Cc1ccccc1)NNC(=O)Nc1cccc(Cl)c1 | -9% | i | ? | -24% | 2%
O=C(NC1CC1)c1ccc2c(c1)N(Cc1ccccc1)CCS2 | -1% | -11% | 8.9µM* | -6% | -2%
COC(=O)c1cccc(NC(=O)c2onc3c2CCCC3)c1 | 0% | -14% | -19% | 2% | 0%[1.53 µM]
CC1=CC(C)(C)n2c(O)c(N=NC(N)=S)c3c(C)ccc1c32 | 0% | -34% | -6% | -4% | 7%[1.53 µM]
CN(C)c1ccc(Nc2ncnc3sc4c(c23)CCCC4)cc1 | 0% | i | ? | -46% | 1%
COC(=O)c1c(NC(=O)Cc2coc3cc(C)ccc23)sc2c1CCC2 | . | ? | 16% | 16% | 20%
CCCNC1=C(N(C(C)=O)c2cccc(F)c2)C(=O)c2ccccc2C1=O | -40% | i | 8.9µM* | -20% | ?
COc1ccccc1C(C[N+](=O)[O-])c1c[nH]c2ccccc12 (stereo not given) | 5% | i | 10µM* | 2% | -23%
COc1cc(/C=N/Nc2nc(Nc3ccc(C)cc3)nc(-n3nc(C)cc3C)n2)cc(OC)c1OC | 7% | i | ? | -3% | 4.5µM*
CCC1=Nc2cc(C(=O)NCc3ccco3)ccc2Sc2ccc(Cl)cc21 | 0% | i | ? | -1% | -35%
CC1CN(c2ncnc3c2c(-c2ccccc2)cn3-c2ccc(F)cc2)CC(C)O1 (stereo not given) | 12% | -23% | 4µM* | -8% | 6%
CCCCC/C=C\C/C=C\CCCCCCCC(N)=O | . | . | . | 24µM* | .
COc1ccccc1OCCOc1ccc(C(=O)c2ccccc2)cc1 | 4% | -24% | 8.9µM* | -5% | -10%
CCN1CCCC1CNC(=O)c1ccc(Sc2ccc(F)cc2)c([N+](=O)[O-])c1 (stereo not given) | 10% | i | ? | 9% | 3%
CCCCCC(=O)Nc1nc(C)c(-c2csc(Nc3cc(OC)ccc3OC)n2)s1 | 0% | 45µM* | -3% | -16% | 1%
COc1ccc(Br)cc1/C=N/Nc1ccccn1 | -6% | -40% | -20% | 0% | 2%
NNC(=O)CNC(c1ccccc1)c1cc(Br)ccc1NC(=O)c1cccc(Cl)c1 (stereo not given) | -6% | i | ? | -19% | -4%
CN(C)c1ccc(C(CNC(=O)COc2ccc(Cl)cc2)N2CCCC2)cc1 (stereo not given) | 13% | i | 11µM* | 9% | -22%
SMILES | GLP-1R agonist | PTHR1 ag | GLP1R inv ag | RGS4 inhibitor | HEK293 tox
COc1cc2c(cc1OC)C(COc1ccccc1OC)N(C(=O)C(C)C)CC2 (stereo not given) | 11% | -7% | 17% | -12% | 14%
Cc1cccc(NC(=O)C(NS(=O)(=O)c2cccc3nsnc23)c2ccccc2)c1C (stereo not given) | . | i | -24% | 9% | 0%
Cc1nn2c(NCC(C)C)c3c(nc2c1-c1ccccc1)CCC3 | 4% | i | 0% | 1% | 1%
CN(C(=O)Cc1c[nH]c2ccccc12)C(C(=O)Nc1ccc2c(c1)OCO2)c1ccccc1 (stereo not given) | 8% | i | ? | 10% | -9%
Clc1cccc(-c2nc(NCCN3CCOCC3)c3ccccc3n2)c1 | 17% | -7% | 7.1µM* | 0% | -19%
CCCCCC(=O)N1C[C@H](n2cc(-c3ccc(F)cc3)nn2)[C@@H](O)C[C@@H]1c1ccc(Cl)cc1 | -4% | i | 10µM* | . | ?
O=C(Nc1ccccc1)Nc1ccc(-n2ccc(C(F)(F)F)n2)cc1 | 10% | -2% | 7.1µM* | -11% | -22%
CC(C)CNC(=O)c1nc(-c2ccccc2)n(-c2ccccc2)n1 | 4% | -9%[57.5 µM] | 13µM* | 3% | -9%
CCN(c1cccc(C)c1)S(=O)(=O)c1nnc(NC(=O)c2ccccc2Cl)s1 | . | -40% | ? | -16% | -13%
COc1cccc(CN(C)CC(=O)Nc2cc(S(=O)(=O)N3CCCC3)ccc2Cl)c1OC | 0% | -43% | 7.9µM* | -13% | 4%
Cc1ccc(Sc2c(C=O)c3ccccc3n2C)cc1 | -22% | i | 5.6µM* | 14% | ?
S=C(N/N=C/c1ccccc1Cl)Nc1ccccc1 | 12% | i | ? | 11% | 4µM*
Cc1cc(N2CCN(C)CC2)nc(-c2ccccc2O)n1 | 15% | i | 4µM* | -1% | 0%
Cc1ccccc1OCCCCCCN1CCNCC1 | 7% | -12% | 2.2µM* | 9% | 2%
CCOc1ccc(NC(=O)c2cccc(-n3cnnn3)c2)cc1 | -2% | i | 4% | -2% | 2%
CCc1ccccc1OCC(=O)Nc1cccc(S(=O)(=O)N2CCCC2)c1 | 8% | -28% | 11µM* | 3% | 2%
COc1cc(/C=N/NC(N)=S)cc(Br)c1OCc1ccccc1F | 0% | i | -7% | -13% | 5.6µM*
CCc1cccc(CC)c1NC(=S)NCCc1ccc(O)c(O)c1 | -3% | -17% | ? | -24% | -13%
CCN(c1ccccc1)S(=O)(=O)c1cc(C(=O)NCC(c2ccc(OC)cc2)N(C)C)ccc1C (stereo not given) | 1% | -27% | 11µM* | -17% | -7%
CCOc1cc(/C=N/N=C/c2ccc(O)c(OCC)c2)ccc1O | 15% | i | 5% | 17% | -24%

From PubChem
